# This is part of a sample that, as a whole, favours compounds with a hit. Of some 83,000 tested, about 20% had one in any assay.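 Assay: single dose, 48 h. Readout: percent growth (0 = no net growth; negative = cell death). Active: <10.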 Unmarked numbers belong to inactive results. Active and inactive are the calls of the source.
# Tested on: MDA-MB-468 breast
# Experiment: NCI-60 one-dose screen, 48 h (100 = growth as untreated, 0 = no growth, -100 = all killed)
# Conditions: 10 µM unless noted
row,Compound,growth
1,CC(C)(C)n1nnnc1C(Nc1cccc2c1OCO2)c1cc2cccc3ccc4cccc1c4c32 (stereo not given),51.7%
2,CC(=O)c1nn(-c2ccccc2)/c(=N/N=Cc2cn(-c3ccccc3)nc2-c2cc3ccccc3oc2=O)s1,103%
3,CON1C(=O)CC[C@]2(C)[C@H]3CC[C@@H]4C([C@@]5(C)CCC(=O)O5)CC[C@@]4(C)[C@]3(C)CC[C@H]2C1(C)C (stereo not given in full),94.4%
4,S=c1[nH]cccc1-c1nnc2n1Nc1nc3ccc(Cl)cc3cc1CS2,109%
5,C[N+]1=C(/C=C\C=C\c2ccccc2)C(C)(C)c2ccccc21,-14.9% (active)
6,CCNCc1c(-c2cccc(OC(F)(F)F)c2)[nH]c2ccc(N3CCCC3)cc2c1=O,36.6%
7,Clc1cc(Br)ccc1-c1ccc(CNCC2CCNCC2)o1,21.2%
8,COc1cccc(CCC2CCCN(c3cc(C)nc(N)n3)C2)c1 (stereo not given),26.1%
9,COc1cc2nc(Sc3sc(N)nc3C)n(-c3ccc(Oc4ccccc4)cc3)c(=O)c2cc1OC,80.2%
10,Cc1ccc(-c2nc(C(Cl)Cl)nc3cc(-c4ccccc4)nn23)cc1,-54.2% (active)
11,O=C(O)CNS(=O)(=O)c1ccc(Oc2ccc(S(=O)(=O)NCC(=O)O)cc2)cc1,107%
12,COc1ccc(C)cc1NC(=O)SC(C)C,91.9% [100 µM]
13,Clc1ccc(-c2nc(-c3cccs3)no2)c(Cl)c1,8.37% (active)
14,CCOC(=O)c1cc(/C=C/c2ccc(Cl)cc2Cl)on1,37.6%
15,C[C@]12CC[C@@H]3c4cc(OC(F)F)c(OS(N)(=O)=O)cc4CC[C@H]3[C@@H]1CC[C@@H]2O,-24.2% (active)
16,CC/C=C\C[C@H](O)C/C=C1/C(=O)C=C[C@@H]1C/C=C\CCCC(=O)OC,3% (active)
17,O=C(O)c1ccnc(Br)c1,91.1%
18,COc1cc(/C=C2\CCCC3=C2N=C2SC(C)=NN2C3c2cc(OC)c(OC)c(OC)c2)cc(OC)c1OC (stereo not given),19.8%
19,CCCCCCOc1ccc(C2(Cl)c3ccccc3N(C)c3ccccc32)cc1,50.3%
20,COc1ccc(C2CC(c3ccccc3)=NN2c2nc(C)c(C(C)=O)s2)cc1 (stereo not given),100%

row,Compound,growth
1,CC(C)OCC(CCl)OC(=O)Nc1ccccc1 (stereo not given),112%
2,O=C(CNc1ccc(Cl)cc1)Nc1ccc(-c2nc3ccccc3s2)cc1,-11.2% (active)
3,C[C@H]1[C@H](C)CC[C@]2(C(=O)Nc3ccc4ncccc4c3)CC[C@]3(C)C(=CC[C@@H]4[C@@]5(C)CCCNC(C)(C)[C@@H]5CC[C@]43C)[C@H]12,-55.7% (active)
4,CC(=O)CC(=O)c1ccccc1.[Cu+2],96.7%
5,N#C/C(=C\c1ccc2c(c1)OCO2)n1nnc2cc(F)c(F)cc21,6.05% (active)
6,C=C(CN1CC=CCC1)[C@@H]1CC[C@]2(CO)CC[C@]3(C)[C@H](CC[C@@H]4[C@@]5(C)CC[C@H](O)C(C)(C)[C@@H]5CC[C@]43C)[C@@H]12,89.2%
7,O=C(CC(O)c1ccncc1)c1ccccc1 (stereo not given),-50.3% (active)
8,O=[N+]([O-])c1ccccc1Nc1ccc2ccccc2c1,80.4%
9,CCCSc1nc(Nc2ccc(/C(C)=N\NC(N)=S)cc2)c(C#N)c(-c2ccccc2)n1,66.5%
10,Nc1nc(Cl)c2[nH]cnc2n1,94.7%
11,O=C(Nc1cccc(NC(=O)Nc2cc(C(F)(F)F)ccc2Cl)c1)Nc1cc(C(F)(F)F)ccc1Cl,-8.33% (active)
12,CCCCCCCCCCCCNC(=O)N[C@H](C(=O)N[C@H]1/C=C/OCCNC(=O)/C=C/[C@H](C(C)C)NC1=O)C(C)C,15.5%
13,Cn1ncc2ccc(-c3nc(-c4ccccc4)[nH]c3-c3n[nH]c(=O)n3C3CC3)cc21,104%
14,CN1CCN(c2ccc3nc(-c4ccc5nc(-c6ccc(OCCC(C)(C)C)cc6)[nH]c5c4)[nH]c3c2)CC1,-17.9% (active)
15,CC(=O)c1ccc(Nc2nccc(-c3ccc(Cl)cc3)n2)cc1,76.7%
16,C=C(C)[C@@H]1CC[C@]2(COCCCNCCCN)CC[C@]3(C)[C@H](CC[C@@H]4[C@@]5(C)CC[C@H](OCCCN)C(C)(C)[C@@H]5CC[C@]43C)[C@@H]12,-67.8% (active)
17,CC1=C(C)C(=O)C(Nc2cccc(C(=O)OC(C)(C)C)c2)=C(Br)C1=O,-54% (active)
18,C=C(CBr)[C@@H]1CC[C@]2(C(=O)O)CC[C@]3(C)[C@H](CC[C@@H]4[C@@]5(C)CCC(=O)C(C)(C)[C@@H]5CC[C@]43C)[C@@H]12,40.3%
19,CC(C)c1ccc(C(=O)OCCCl)cc1,111%
20,COc1cc2cc(COc3nccc(-c4ccc(Cl)cc4)n3)c(=O)[nH]c2cc1OC,80.1%

# Reference: PubChem BioAssay (NCI)
